Laboratory results reported in the supplement of paper PMC9262897, “Low-cost anti-mycobacterial drug discovery using engineered E. coli” (Nature Communications, 2022).
Where a name gives a salt, the structure may show the parent alone. ± gives the standard deviation of the averaged measurements.

The molecules below were run on E. coli TESEC Mtb Alr (assay: growth (OD600 after 10 h); higher = more growth (less inhibition)). Details: arabinose 1000000 nM; compound 0.1 mM; raw OD600 reference: median of DMSO wells 0.193, cell-free background 0.041.
Method: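 TESEC Mtb Alr E. coli, or the Alr+ wild-type control, in 384-well plates with Prestwick library compounds at 0.1 mM and 1% DMSO, across arabinose induction levels of 1E3 to 1E7 nM. Growth is read as OD600 after 10 h at 37 °C in triplicate biological replicates.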

| SMILES | growth |
| --- | --- |
| COc1cc(C(=O)NS(=O)(=O)c2ccccc2C)ccc1Cc1cn(C)c2ccc(NC(=O)OC3CCCC3)cc12 [Zafirlukast] | 0.128 ± 0.0091 |
| NNc1nncc2ccccc12 [Hydralazine hydrochloride] | 0.12 ± 0.0069 |
| Nc1c2c(nc3ccccc13)CCCC2O (racemic) [Hydroxytacrine maleate (R,S)] | 0.176 ± 0.0061 |
| CCN(CC)CCOC(=O)C1(C2CCCCC2)CCCCC1 [Dicyclomine hydrochloride] | 0.06453 ± 0.00058 |
| O=C(Oc1cccc2cccnc12)c1ccccc1 [Benzoxiquine] | 0.198 ± 0.011 |
| O=C1CC2(CCCC2)CC(=O)N1CCCCN1CCN(c2ncccn2)CC1 [Buspirone hydrochloride] | 0.198 ± 0.011 |
| CCN(CC)C(=O)C1(c2ccccc2)CC1CN (stereo not drawn) [Milnacipran hydrochloride] | 0.182 ± 0.02 |
| CCN(CC)CC#CCOC(=O)C(O)(c1ccccc1)C1CCCCC1 (stereo not drawn) [Oxybutynin chloride] | 0.0668 ± 0.00052 |
| C[C@]12C=CC(=O)C=C1CC[C@H]1[C@@H]3C[C@@H](O)[C@](O)(C(=O)CO)[C@@]3(C)C[C@H](O)[C@@]12F [Triamcinolone] | 0.142 ± 0.0088 |
| O=C(CCCCC(=O)Nc1c(I)cc(I)c(C(=O)O)c1I)Nc1c(I)cc(I)c(C(=O)O)c1I [Iodipamide] | 0.17 ± 0.0029 |
| CCN(CCO)CCCC(C)Nc1ccnc2cc(Cl)ccc12 (stereo not drawn) [Hydroxychloroquine sulfate] | 0.1939 ± 0.0019 |
| Cc1ccsc1/C=C/C1=NCCCN1C [Morantel tartrate] | 0.176 ± 0.0069 |
| Cc1noc(NS(=O)(=O)c2ccc(N)cc2)c1C [Sulfisoxazole] | 0.12 ± 0.0019 |
